Test in all cases: DAPPL (digital affinity profiling via proximity ligation, sequencing); 10 mM Tris-HCl pH 7.5, 50 mM NaCl, 1 mM DTT, 4% glycerol, room temperature, 30 min; GST-TFs on glutathione beads, 16-mer random dsDNA library, 0.1% formaldehyde crosslink after washing; high values mean tight binding
The target in one test is T1, FEV (Homo sapiens, UniProt Q99581 1-238).
T1 sequence: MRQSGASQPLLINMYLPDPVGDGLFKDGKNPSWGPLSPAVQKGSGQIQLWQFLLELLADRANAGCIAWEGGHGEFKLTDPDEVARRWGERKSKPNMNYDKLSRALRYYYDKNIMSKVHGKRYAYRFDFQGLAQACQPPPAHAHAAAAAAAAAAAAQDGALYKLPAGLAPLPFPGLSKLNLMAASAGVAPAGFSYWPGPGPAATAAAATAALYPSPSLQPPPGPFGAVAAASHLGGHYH
Particulars: protein: recombinant; tags: N-terminal GST; dsDNA, one strand shown. In outline: (§1)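 Pools were built from human transcription factors expressed in yeast as GST fusions, captured on glutathione beads and DNA-barcoded, along with a tag-only sample. Incubation with 200 nmole of a 16-mer random double-stranded DNA library lasted 30 min at room temperature in Tris/NaCl/DTT/glycerol buffer, and was followed by washing, 0.1% formaldehyde crosslinking, proximity ligation, PCR amplification and Illumina NextSeq500 sequencing. Binding signal is the quotient of each hexamer's read frequency for a factor and its frequency for the tag-only sample.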

The next test addresses ETV5 (Homo sapiens, UniProt P41161 1-510). Particulars: protein: recombinant; tags: N-terminal GST; dsDNA, one strand shown. In outline: as §1
The target of a further test is HSF1 (Homo sapiens, UniProt Q00613 1-529). Particulars: protein: recombinant; tags: N-terminal GST; chain copies: 3; dsDNA, one strand shown. In outline:
as §1

In another test the target is T2, SPIC (Homo sapiens, UniProt Q8N5J4 1-248).
T2 sequence: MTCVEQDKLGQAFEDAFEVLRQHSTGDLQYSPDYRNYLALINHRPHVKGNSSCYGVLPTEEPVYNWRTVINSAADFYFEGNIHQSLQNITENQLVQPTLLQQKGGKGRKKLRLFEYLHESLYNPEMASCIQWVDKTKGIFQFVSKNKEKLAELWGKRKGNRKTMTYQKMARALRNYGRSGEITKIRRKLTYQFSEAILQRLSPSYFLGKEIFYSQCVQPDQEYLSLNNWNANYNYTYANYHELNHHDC
Particulars: protein: recombinant; tags: N-terminal GST; dsDNA, one strand shown. In outline:
as §1

The target of a further test is ELF4 (Homo sapiens, UniProt Q99607 1-663). Particulars: protein: recombinant; tags: N-terminal GST; dsDNA, one strand shown. In outline:
as §1

The target of another test is T3, ELK4 (Homo sapiens, UniProt P28324-2 1-405).
T3 sequence: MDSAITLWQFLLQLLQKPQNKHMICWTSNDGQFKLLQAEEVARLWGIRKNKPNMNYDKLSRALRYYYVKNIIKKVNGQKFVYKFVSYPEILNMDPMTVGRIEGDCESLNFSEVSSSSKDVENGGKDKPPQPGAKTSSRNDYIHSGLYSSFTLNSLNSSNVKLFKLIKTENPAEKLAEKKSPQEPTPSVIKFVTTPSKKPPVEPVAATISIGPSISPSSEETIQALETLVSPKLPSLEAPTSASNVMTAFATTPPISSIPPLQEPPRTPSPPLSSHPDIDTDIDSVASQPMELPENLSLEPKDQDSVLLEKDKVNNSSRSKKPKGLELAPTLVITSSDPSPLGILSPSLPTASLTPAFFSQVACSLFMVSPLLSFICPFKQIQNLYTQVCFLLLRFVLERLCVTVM
Particulars: protein: recombinant; tags: N-terminal GST; dsDNA, one strand shown. In outline:
as §1

Another test concerns the target T4, ETV2 (Homo sapiens, UniProt O00321 1-342).
T4 sequence: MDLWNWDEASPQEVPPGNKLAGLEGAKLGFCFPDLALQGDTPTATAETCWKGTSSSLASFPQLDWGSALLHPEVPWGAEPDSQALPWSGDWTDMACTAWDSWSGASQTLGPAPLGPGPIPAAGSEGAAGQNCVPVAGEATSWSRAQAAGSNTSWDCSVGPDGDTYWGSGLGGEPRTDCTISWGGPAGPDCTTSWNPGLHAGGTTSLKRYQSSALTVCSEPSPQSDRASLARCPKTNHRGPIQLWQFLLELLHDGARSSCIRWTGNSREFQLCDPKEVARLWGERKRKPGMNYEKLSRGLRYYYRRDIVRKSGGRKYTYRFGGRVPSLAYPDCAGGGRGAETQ
The settings on record: protein: recombinant; tags: N-terminal GST; dsDNA, one strand shown. In outline: as §1

The target of the next test is T5, ELF3 (Homo sapiens, UniProt P78545 1-371).
T5 sequence: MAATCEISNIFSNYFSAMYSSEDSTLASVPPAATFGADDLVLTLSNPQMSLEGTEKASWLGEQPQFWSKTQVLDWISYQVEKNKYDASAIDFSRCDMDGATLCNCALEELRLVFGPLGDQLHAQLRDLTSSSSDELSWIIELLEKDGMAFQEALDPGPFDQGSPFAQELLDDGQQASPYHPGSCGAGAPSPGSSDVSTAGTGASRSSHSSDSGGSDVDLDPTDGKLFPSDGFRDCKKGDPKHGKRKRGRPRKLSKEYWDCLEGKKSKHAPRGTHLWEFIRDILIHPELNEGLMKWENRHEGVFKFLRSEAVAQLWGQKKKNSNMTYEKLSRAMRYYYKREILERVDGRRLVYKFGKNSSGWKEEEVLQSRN
The settings on record: protein: recombinant; tags: N-terminal GST; dsDNA, one strand shown. In outline:
as §1

The next test has as its target CRX (Homo sapiens, UniProt O43186 1-299). The settings on record: protein: recombinant; tags: N-terminal GST; dsDNA, one strand shown. In outline: as §1
The target of another test is ETV1 (Homo sapiens, UniProt P50549 1-477). The settings on record: protein: recombinant; tags: N-terminal GST; dsDNA, one strand shown. In outline:
as §1

A further test addresses T6, ERF (Homo sapiens, UniProt P50548 1-548).
T6 sequence: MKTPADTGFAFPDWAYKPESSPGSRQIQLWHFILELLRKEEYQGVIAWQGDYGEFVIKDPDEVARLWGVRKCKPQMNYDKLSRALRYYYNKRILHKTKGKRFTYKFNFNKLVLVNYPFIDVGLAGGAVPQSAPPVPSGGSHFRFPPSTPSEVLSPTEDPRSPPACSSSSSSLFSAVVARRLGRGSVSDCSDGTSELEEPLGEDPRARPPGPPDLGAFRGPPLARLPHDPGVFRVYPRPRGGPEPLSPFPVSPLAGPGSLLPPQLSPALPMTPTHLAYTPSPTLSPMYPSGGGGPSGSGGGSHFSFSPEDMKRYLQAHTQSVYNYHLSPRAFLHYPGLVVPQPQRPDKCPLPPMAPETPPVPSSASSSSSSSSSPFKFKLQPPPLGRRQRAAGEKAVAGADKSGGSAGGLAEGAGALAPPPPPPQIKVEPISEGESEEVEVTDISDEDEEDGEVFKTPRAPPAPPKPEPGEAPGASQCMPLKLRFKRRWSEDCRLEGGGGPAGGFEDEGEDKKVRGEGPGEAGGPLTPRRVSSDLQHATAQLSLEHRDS
The settings on record: protein: recombinant; tags: N-terminal GST; dsDNA, one strand shown. In outline: as §1

For another test, the target named is T7, ETV3L (Homo sapiens, UniProt Q6ZN32 1-361).
T7 sequence: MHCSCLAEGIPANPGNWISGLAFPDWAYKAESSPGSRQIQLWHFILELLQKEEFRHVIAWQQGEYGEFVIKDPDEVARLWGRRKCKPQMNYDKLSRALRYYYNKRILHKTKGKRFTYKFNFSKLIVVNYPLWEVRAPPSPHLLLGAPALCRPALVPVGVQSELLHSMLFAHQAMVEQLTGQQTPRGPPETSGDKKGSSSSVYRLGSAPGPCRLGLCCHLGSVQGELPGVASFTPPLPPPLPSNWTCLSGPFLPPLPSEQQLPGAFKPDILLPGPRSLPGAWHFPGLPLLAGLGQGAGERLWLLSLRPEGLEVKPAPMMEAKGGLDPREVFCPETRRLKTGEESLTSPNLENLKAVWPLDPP
The settings on record: protein: recombinant; tags: N-terminal GST; dsDNA, one strand shown. In outline: as §1

In another test the target is T8, ETS2 (Homo sapiens, UniProt P15036 1-469).
T8 sequence: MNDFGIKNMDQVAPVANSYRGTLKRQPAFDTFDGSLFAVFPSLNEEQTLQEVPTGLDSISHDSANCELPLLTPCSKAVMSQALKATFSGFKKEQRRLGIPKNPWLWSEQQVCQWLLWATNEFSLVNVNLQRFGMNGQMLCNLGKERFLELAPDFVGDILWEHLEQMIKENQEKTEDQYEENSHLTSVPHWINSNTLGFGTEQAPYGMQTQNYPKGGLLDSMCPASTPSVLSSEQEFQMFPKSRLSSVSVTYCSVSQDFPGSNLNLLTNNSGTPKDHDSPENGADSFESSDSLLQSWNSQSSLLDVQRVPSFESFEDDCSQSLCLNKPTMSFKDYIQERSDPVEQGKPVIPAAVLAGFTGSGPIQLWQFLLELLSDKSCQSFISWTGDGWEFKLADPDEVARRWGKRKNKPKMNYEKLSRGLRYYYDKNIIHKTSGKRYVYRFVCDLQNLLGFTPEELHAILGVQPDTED
The settings on record: protein: recombinant; tags: N-terminal GST; dsDNA, one strand shown. In outline: as §1

A further test has as its target T9, SPDEF (Homo sapiens, UniProt O95238 1-335).
T9 sequence: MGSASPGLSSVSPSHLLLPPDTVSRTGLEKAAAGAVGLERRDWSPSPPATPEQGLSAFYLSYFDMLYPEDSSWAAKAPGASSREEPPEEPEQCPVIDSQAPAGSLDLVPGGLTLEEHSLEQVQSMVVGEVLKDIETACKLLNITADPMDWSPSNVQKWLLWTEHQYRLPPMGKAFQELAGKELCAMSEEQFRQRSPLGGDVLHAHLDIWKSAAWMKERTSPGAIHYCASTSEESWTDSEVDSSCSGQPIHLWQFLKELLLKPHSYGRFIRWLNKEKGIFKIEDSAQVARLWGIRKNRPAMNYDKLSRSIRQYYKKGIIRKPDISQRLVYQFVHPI
The settings on record: protein: recombinant; tags: N-terminal GST; dsDNA, one strand shown. In outline: as §1

For a further test, the target named is T10, ETV7 (Homo sapiens, UniProt Q9Y603 1-341).
T10 sequence: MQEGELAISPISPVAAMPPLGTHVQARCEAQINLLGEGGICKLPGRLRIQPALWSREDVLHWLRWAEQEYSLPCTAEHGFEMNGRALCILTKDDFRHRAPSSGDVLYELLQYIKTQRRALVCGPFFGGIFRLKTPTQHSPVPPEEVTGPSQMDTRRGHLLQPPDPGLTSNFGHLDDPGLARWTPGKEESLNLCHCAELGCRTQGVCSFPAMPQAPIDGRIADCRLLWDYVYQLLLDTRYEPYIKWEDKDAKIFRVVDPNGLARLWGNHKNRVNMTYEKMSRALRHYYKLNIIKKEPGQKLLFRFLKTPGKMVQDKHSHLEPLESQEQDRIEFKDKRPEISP
Particulars: protein: recombinant; tags: N-terminal GST; dsDNA, one strand shown. In outline:
as §1

For another test, the target named is T11, ELF5 (Homo sapiens, UniProt Q9UKW6-2 1-255).
T11 sequence: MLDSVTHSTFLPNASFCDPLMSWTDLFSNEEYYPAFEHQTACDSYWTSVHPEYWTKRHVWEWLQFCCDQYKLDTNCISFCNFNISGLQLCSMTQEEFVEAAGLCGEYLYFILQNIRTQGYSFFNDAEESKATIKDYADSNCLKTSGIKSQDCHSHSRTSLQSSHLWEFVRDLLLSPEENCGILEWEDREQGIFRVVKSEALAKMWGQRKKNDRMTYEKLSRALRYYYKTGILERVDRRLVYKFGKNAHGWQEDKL
Particulars: protein: recombinant; tags: N-terminal GST; dsDNA, one strand shown. In outline: as §1

The target of another test is T12, ETV3 (Homo sapiens, UniProt P41162-2 1-143).
T12 sequence: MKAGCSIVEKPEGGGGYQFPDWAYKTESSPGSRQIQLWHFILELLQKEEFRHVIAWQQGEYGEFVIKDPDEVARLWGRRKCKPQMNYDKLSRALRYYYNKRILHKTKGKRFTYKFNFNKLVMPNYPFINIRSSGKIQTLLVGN
Particulars: protein: recombinant; tags: N-terminal GST; dsDNA, one strand shown. In outline:
as §1

A further test concerns the target ETV6 (Homo sapiens, UniProt P41212 1-452). The settings on record: protein: recombinant; tags: N-terminal GST; dsDNA, one strand shown. In outline:
as §1

Chain of CRX (O43186 whole entry): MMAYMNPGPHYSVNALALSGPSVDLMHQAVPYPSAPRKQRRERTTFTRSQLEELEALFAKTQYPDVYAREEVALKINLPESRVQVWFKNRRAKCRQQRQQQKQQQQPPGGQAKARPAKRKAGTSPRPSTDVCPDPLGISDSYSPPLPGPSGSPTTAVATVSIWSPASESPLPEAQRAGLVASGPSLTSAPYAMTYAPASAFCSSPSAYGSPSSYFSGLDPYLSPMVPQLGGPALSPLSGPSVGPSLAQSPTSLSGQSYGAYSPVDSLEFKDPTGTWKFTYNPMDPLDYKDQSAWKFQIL
Chain of ETV6 (P41212 whole entry): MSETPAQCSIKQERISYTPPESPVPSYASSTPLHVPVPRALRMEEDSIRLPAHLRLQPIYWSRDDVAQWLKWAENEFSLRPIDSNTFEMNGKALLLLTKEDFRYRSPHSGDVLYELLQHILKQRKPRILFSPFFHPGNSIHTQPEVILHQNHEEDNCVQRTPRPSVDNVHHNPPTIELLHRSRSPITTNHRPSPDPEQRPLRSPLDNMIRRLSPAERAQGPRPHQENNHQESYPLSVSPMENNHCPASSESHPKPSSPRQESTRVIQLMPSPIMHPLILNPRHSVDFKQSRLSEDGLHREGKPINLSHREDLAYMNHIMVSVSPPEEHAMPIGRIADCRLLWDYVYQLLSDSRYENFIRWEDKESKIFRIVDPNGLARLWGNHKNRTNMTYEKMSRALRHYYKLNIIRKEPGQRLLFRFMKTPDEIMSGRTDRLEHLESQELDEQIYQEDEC
Chain of ELF4 (Q99607 whole entry): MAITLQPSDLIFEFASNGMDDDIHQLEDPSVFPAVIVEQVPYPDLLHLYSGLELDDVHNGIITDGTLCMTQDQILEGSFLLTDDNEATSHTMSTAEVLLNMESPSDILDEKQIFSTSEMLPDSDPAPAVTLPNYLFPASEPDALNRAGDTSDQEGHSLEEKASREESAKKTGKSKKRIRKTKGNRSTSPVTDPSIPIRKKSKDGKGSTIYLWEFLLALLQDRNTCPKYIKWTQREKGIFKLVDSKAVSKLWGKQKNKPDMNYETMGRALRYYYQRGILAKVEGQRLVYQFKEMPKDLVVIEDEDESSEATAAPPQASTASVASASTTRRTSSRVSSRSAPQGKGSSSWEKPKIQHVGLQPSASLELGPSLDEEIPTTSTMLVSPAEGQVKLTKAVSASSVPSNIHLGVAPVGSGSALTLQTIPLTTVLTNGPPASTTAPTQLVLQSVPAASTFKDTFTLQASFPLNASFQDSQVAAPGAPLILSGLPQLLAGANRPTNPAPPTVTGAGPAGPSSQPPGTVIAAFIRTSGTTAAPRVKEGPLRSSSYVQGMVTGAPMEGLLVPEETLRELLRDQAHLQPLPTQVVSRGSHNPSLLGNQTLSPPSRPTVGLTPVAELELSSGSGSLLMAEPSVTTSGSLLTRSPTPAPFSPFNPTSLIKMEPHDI
Chain of HSF1 (Q00613 whole entry): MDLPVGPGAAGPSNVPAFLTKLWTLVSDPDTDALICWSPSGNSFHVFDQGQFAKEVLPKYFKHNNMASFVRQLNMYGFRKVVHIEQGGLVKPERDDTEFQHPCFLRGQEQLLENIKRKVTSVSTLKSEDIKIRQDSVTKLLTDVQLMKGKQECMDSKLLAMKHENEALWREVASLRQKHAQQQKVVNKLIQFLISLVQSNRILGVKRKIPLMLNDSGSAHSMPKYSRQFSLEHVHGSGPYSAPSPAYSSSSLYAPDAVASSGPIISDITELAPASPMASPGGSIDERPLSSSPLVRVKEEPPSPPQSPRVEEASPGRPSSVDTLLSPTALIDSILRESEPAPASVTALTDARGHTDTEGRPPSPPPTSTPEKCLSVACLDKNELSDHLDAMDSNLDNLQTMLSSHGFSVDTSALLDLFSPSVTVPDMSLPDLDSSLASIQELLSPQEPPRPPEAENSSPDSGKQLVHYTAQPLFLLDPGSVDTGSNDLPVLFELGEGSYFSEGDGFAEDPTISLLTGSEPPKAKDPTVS
Chain of ETV5 (P41161 whole entry): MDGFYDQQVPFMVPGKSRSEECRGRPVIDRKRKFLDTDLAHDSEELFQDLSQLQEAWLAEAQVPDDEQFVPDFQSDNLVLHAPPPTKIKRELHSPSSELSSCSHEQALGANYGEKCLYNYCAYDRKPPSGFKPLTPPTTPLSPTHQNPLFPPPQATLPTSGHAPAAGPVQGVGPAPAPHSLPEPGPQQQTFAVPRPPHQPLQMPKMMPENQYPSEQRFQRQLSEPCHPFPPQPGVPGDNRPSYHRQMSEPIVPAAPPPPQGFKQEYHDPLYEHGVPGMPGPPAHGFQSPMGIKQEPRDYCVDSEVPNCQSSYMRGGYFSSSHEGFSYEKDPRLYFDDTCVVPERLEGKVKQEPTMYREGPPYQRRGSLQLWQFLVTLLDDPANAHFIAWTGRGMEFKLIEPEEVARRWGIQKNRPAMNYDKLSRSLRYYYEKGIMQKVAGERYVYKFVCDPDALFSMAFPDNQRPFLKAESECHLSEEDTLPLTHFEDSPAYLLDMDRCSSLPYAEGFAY
Chain of ETV1 (P50549 whole entry): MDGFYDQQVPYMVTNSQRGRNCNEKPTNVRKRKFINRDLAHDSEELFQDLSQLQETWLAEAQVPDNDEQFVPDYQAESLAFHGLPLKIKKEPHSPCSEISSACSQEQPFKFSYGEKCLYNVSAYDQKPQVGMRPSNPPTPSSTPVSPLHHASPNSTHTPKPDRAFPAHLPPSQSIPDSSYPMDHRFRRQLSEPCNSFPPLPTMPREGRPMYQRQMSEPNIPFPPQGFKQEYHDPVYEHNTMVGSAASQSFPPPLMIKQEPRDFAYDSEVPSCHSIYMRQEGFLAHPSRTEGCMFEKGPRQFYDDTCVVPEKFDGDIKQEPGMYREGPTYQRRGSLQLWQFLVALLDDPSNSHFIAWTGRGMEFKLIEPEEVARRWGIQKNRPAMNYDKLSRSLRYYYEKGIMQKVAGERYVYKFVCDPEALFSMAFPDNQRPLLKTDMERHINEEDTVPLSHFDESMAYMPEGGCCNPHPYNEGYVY

In the case of TGAATA, the binding signal is 1.06 fold enrichment (6-mer frequency, TF over GST control) with FEV; 1.13 fold enrichment (6-mer frequency, TF over GST control) in the test with ETV5; 1.24 fold enrichment (6-mer frequency, TF over GST control) with HSF1; 1.22 fold enrichment (6-mer frequency, TF over GST control) in the test with SPIC; 1.13 fold enrichment (6-mer frequency, TF over GST control) with ELF4; 1.12 fold enrichment (6-mer frequency, TF over GST control) with ELK4. In addition, the binding signal with ETV2 is 1 fold enrichment (6-mer frequency, TF over GST control); in the test with ELF3, 1.08 fold enrichment (6-mer frequency, TF over GST control); in the test with CRX, 1.16 fold enrichment (6-mer frequency, TF over GST control); in the test with ETV1, 1.15 fold enrichment (6-mer frequency, TF over GST control); in the test with ERF, 1.16 fold enrichment (6-mer frequency, TF over GST control); with ETV3L, 1.11 fold enrichment (6-mer frequency, TF over GST control). Besides, the binding signal with ETS2 is 1.05 fold enrichment (6-mer frequency, TF over GST control); in the test with SPDEF it was 1.09 fold enrichment (6-mer frequency, TF over GST control); in the test with ETV7, 1.05 fold enrichment (6-mer frequency, TF over GST control); with ELF5, 1.07 fold enrichment (6-mer frequency, TF over GST control); with ETV3, 1.14 fold enrichment (6-mer frequency, TF over GST control); with ETV6, 1.08 fold enrichment (6-mer frequency, TF over GST control).

The values above are taken from PMC7862700, “An all-to-all approach to the identification of sequence-specific readers for epigenetic DNA modifications on cytosine”.
